From the supplement of paper PMC10849652 come the findings set out here.

About 7,900 targets were measured; listed, in parts, are those with a hit and a random draw of the rest. About 0.6% of all pairs of compound and target were hits.

Sequence of UniProt P50416 (P50416 whole entry, looked up): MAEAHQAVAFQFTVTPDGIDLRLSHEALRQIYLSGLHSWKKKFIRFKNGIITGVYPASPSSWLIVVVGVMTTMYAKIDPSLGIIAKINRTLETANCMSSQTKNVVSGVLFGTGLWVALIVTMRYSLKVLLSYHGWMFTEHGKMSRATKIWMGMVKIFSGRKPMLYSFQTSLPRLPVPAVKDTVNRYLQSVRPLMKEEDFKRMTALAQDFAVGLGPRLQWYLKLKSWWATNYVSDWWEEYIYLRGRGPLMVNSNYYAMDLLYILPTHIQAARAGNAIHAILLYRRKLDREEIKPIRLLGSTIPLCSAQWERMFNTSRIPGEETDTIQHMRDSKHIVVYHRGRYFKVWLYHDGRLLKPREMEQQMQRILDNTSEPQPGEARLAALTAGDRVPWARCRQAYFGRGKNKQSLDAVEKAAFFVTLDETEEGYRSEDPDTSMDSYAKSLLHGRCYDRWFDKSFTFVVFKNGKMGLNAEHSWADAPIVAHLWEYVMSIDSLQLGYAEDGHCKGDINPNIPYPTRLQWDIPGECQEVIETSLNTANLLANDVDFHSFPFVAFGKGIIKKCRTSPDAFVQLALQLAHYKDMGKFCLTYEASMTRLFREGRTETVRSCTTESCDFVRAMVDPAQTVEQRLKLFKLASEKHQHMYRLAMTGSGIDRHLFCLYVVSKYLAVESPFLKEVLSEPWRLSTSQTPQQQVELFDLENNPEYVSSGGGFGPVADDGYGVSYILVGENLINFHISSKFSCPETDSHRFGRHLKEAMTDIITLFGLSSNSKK
Sequence of UniProt P23786 (P23786 whole entry, looked up): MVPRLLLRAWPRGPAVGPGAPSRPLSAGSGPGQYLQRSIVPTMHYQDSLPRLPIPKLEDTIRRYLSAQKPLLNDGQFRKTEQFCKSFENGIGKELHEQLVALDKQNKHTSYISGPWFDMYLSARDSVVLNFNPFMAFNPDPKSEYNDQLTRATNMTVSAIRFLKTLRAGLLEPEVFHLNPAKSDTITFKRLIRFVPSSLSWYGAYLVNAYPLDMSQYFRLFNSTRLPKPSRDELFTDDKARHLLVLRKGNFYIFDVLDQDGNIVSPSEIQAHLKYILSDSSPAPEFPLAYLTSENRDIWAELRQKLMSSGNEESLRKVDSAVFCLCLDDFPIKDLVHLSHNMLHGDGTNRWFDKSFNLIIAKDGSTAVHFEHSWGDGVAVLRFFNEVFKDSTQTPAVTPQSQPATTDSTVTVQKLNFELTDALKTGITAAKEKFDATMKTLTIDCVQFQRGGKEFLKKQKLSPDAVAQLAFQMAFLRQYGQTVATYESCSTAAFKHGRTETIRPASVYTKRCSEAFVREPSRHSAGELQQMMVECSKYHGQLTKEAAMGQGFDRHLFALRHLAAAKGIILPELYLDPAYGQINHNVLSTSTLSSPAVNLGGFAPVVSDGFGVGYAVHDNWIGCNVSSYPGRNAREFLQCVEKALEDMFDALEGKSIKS
Sequence of UniProt P86791 (P86791 whole entry, looked up): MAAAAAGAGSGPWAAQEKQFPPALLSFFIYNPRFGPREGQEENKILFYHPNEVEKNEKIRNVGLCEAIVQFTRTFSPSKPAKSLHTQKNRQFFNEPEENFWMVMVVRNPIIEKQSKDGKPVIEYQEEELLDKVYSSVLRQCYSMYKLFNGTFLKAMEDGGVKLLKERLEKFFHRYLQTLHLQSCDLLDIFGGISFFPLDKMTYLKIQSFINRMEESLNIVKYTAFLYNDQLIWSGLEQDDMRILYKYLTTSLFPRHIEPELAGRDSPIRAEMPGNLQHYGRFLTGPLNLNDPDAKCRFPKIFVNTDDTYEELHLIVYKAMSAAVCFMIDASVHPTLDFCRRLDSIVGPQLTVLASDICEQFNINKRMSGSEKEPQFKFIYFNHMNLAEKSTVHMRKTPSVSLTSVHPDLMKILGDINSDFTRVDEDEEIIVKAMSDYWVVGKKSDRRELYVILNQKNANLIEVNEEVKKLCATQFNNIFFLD
Sequence of UniProt Q96JM3 (Q96JM3 whole entry, looked up): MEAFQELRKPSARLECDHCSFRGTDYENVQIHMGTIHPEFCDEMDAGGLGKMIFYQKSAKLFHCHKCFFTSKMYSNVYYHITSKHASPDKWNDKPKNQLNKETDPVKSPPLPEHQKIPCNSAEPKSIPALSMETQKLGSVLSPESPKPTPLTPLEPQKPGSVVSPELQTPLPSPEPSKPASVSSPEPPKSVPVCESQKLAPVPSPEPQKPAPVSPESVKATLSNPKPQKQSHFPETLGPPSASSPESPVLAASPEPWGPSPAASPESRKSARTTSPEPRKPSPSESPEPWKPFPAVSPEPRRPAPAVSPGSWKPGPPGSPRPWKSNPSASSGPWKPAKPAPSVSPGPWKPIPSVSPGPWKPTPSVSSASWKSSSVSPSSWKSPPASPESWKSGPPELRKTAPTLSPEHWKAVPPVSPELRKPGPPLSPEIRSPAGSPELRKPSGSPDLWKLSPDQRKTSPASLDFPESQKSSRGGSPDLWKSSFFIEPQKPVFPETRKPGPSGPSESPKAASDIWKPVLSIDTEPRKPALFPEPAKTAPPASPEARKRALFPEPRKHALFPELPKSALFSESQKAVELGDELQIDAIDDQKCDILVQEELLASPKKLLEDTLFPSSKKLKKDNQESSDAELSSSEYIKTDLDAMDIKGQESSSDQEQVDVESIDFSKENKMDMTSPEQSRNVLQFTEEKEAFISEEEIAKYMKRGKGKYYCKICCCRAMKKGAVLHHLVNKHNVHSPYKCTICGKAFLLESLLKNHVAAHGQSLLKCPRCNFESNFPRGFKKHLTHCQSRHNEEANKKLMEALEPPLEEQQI
Sequence of UniProt Q99439 (Q99439 whole entry, looked up): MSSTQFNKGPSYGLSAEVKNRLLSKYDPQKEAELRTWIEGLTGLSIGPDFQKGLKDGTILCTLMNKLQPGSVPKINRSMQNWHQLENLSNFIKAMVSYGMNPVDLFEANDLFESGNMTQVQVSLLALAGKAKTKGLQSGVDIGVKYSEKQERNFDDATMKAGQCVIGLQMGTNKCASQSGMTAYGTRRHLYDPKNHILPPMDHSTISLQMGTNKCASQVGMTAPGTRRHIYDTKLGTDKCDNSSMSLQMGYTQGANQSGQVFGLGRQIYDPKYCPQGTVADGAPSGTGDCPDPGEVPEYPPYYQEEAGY
Sequence of UniProt O00748 (O00748 whole entry, looked up): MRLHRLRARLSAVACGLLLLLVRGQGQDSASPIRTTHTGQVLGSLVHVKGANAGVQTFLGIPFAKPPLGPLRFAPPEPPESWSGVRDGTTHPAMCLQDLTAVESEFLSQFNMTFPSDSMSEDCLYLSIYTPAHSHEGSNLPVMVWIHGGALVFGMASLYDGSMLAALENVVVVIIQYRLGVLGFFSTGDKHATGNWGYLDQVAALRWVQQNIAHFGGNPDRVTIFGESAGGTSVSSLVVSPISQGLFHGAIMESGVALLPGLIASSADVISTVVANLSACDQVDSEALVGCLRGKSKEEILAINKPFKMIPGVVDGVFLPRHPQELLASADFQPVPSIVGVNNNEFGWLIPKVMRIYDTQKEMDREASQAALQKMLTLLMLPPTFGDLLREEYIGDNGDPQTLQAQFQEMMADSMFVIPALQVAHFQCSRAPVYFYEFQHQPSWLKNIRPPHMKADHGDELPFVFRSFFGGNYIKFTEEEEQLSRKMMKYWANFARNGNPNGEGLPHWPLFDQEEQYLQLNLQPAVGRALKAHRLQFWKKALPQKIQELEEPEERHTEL
Sequence of UniProt P60033 (P60033 whole entry, looked up): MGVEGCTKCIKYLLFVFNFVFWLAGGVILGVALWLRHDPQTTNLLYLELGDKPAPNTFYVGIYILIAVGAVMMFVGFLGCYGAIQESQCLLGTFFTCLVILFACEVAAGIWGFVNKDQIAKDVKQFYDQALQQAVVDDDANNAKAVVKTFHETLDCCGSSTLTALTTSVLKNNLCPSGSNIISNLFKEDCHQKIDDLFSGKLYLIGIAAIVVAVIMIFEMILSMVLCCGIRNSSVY
Sequence of UniProt P46108 (P46108 whole entry, looked up): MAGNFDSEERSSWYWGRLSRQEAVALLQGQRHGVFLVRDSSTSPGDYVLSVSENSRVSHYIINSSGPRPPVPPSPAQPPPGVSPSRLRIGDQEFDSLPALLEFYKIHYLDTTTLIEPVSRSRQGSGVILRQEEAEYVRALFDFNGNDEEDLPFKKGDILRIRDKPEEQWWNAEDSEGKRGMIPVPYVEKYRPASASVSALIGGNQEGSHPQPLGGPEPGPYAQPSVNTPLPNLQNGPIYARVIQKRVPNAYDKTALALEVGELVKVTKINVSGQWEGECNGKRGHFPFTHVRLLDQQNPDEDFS
Sequence of UniProt P16152 (P16152 whole entry, looked up): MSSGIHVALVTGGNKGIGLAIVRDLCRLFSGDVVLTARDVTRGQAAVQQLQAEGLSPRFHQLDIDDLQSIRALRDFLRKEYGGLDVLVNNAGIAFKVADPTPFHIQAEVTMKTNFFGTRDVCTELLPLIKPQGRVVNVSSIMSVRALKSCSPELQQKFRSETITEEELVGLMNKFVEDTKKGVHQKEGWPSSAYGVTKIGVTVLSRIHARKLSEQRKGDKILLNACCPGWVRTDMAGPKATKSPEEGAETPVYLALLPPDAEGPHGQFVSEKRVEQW
Sequence of UniProt Q8NHZ8 (Q8NHZ8 whole entry, looked up): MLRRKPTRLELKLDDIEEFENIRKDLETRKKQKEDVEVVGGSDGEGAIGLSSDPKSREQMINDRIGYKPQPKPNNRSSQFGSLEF
Sequence of UniProt Q99653 (Q99653 whole entry, looked up): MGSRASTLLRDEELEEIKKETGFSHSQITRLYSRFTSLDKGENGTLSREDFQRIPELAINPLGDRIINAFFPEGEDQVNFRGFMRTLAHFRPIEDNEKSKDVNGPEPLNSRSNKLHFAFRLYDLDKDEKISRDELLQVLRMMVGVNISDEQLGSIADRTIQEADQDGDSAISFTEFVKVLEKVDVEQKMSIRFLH
Sequence of UniProt Q96CF2 (Q96CF2 whole entry, looked up): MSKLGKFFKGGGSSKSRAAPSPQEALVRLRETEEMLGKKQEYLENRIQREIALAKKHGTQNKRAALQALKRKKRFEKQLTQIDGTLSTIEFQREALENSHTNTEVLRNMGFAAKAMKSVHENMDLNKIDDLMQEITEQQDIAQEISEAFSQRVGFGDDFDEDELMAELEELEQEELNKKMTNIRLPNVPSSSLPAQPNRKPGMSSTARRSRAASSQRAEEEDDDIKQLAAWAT

Compound in this test: Cc1cc(Nc2cc(CN3CCOCC3)c3nc(C)c(Cc4ccc(Cl)cc4F)n3n2)n[nH]1 [gandotinib]
Description: log2 fold change, soluble protein after heating vs DMSO (PISA); higher = thermal stabilisation; K562 cells, 10 uM, 30 min; active = over 0.2 and 3.5 SD of the protein, either way, in both replicates (recomputed). Put shortly: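 Soluble protein was quantified by TMTpro 16plex LC-MS/MS after channel sums were equalised. It was obtained as the supernatant after 21,000xg for 90 min from pooled aliquots of K562 cells (2×10^6 cells/mL, 10 μM compound, 30 min) heated for 3 min across 48°C-58°C and extracted in PBS with 0.5% NP-40 at 4°C. Thermal stability values are relative to control samples and come from duplicates. They are given as log2 fold changes.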
As to CHP1 (UniProt Q99653), the log2 fold change is 0.022 (inactive). On to CES2 isoform 4 (UniProt O00748), for which the log2 fold change was 0.048 (inactive). The result for CPT2 (UniProt P23786) reads 0.119 (inactive). Next, CNN2 (UniProt Q99439): -0.088 (inactive).

As to CBX5 (UniProt P45973), the log2 fold change is -0.015 (inactive). The result for CNOT4 isoform 6 (UniProt O95628) reads -0.005 (inactive); that for CD55 isoform 7 (UniProt P08174), 0.052 (inactive); that for CPT1A (UniProt P50416), 0.211 (inactive). Take CD81 (UniProt P60033): the log2 fold change is 0.019 (inactive). The result for CRK (UniProt P46108) reads -0.096 (inactive).

For CSK (UniProt P41240), the log2 fold change is -0.018 (inactive). In the case of CELF2 isoform 3 (UniProt O95319), the log2 fold change was -0.027 (inactive). The result for CDK5RAP3 isoform 4 (UniProt Q96JB5) reads -0.051 (inactive). The result for CSNK2A2 (UniProt P19784) reads -0.097 (inactive); that for CCZ1 (UniProt P86791), -0.081 (inactive); that for CBR1 (UniProt P16152), 0.034 (inactive). The result for CHAMP1 (UniProt Q96JM3) reads -0.046 (inactive); that for CHMP4C (UniProt Q96CF2), 0.073 (inactive); that for CBS (UniProt P35520), -0.033 (inactive). For the target COX15 (UniProt Q7KZN9), the log2 fold change was -0.07 (inactive). Next, CDAN1 (UniProt Q8IWY9): -0.054 (inactive). Next, CDC26 (UniProt Q8NHZ8): -0.033 (inactive); COPS3 (UniProt Q9UNS2): -0.087 (inactive).
